This is a sample that favours compounds with a hit; in the whole collection about 1.7% have one here.
GLP1R inv ag: acts as inverse agonist at human GLP-1 receptor | P43220 | HEK293 GLP-1R CRE-luciferase, luminescence, 24 h; GLP-1R form is constitutively active | Potency, µM (titrated, usually from 38.3 µM), most hits filed as inhibitors | hit rate 1.6% among 410,000 | AID 624417; note: nearly all actives have a fitted effect of over 55% in size
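Stable HEK293 clone (constitutively active GLP-1R + cAMP-response luciferase); 200 cells/uL plated, 12 h pre-culture, compound 24 hr, 37 deg C/5% CO2; detection reagent 12 min RT; luminescence.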
GLP-1R agonist: GLP-1 receptor (human) agonism | HEK293 GLP-1R CRE-luciferase, luminescence, 4-6 h; cells express a hypersensitive GLP-1R form | Potency, µM (doses to about 45.6 µM), hits mostly activators | hit rate 0.007% among 380,000
GLP1R cytotox: cytotoxicity counter-screen for GLP-1 receptor inverse agonists; Potency, µM (titrated, usually from 38.3 µM), most hits filed as inhibitors; AID 624418; HEK293 cAMP-luciferase reporter cells, luminescence, 24 h; hit rate 0.13% among 410,000;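 note: loss of luciferase light is scored as toxicity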
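Cells in DMEM/10% Nu serum/1% pen-strep, 1536-well format. Pre-incubated 12 h, dosed with 23 nL compound, incubated a further 24 h. Luciferase detection, 12 min at room temp, luminescence.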
PTHR1 ag: activates the human parathyroid hormone receptor PTHR1. HEK293 GP2 PTHR1 cells, GloSensor cAMP luminescence, 1 h. Potency, µM (titrated, usually from 115 µM), hits mostly activators. hit rate 0.075% among 410,000. AID 743266; note: nearly all actives have a fitted effect of over 55% in size
Target sequence (Q03431 whole entry, looked up): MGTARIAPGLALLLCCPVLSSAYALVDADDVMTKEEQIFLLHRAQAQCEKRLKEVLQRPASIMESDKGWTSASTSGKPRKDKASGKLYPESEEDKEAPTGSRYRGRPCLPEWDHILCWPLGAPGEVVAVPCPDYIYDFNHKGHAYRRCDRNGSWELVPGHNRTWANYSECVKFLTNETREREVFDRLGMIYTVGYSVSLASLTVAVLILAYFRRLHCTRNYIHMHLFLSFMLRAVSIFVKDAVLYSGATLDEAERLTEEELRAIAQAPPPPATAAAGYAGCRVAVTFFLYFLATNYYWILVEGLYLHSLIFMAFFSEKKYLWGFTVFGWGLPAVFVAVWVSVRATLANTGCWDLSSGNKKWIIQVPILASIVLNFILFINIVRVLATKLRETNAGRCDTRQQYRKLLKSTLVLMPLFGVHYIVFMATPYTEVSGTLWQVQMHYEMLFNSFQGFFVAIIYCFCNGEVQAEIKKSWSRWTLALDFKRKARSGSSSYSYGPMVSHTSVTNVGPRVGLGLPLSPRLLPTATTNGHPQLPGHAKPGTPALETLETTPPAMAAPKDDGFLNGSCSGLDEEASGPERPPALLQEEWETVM
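HEK-293-derived GP2 cells expressing PTHR1 and a GloSensor cAMP reporter, 3,000/well, plated overnight, given luciferin plus IBMX (each 0.5 mM as added) for 1 h at 37 °C, then compound for 1 h at 37 °C. Luminescence was read after 15 min at room temperature.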
Each line names hits and unclear results; the compound was inactive in the other large screens. Calls come from the whole dose curve; as a rule, active = well fitted curve in the direction sought with a large enough effect; inconclusive = small, poorly fitted or top-dose-only effect, or another doubt; inactive = no such curve, though single readings can be large; an effect the other way counts as inactive or inconclusive.

CCOC(=O)C1=C(CN2CCN(c3cc(C)ccc3C)CC2)NC(=O)NC1c1ccccc1 (configuration not stated)	GLP1R inv ag 8.9µM
Clc1ccc2c(c1)C(C1=NCCN1)c1ccccc1CS2 (configuration not stated)	GLP1R inv ag 3.2µM, GLP1R cytotox inconclusive
S=C(Nc1ccc(Cl)c(Cl)c1)NC1CCCCC1	GLP1R cytotox 12.6µM
CC(NC(=O)CSCc1ccc(Br)cc1)c1ccccc1 (configuration not stated)	GLP1R inv ag 7.08µM
CC(C)C[C@H](NC(=O)c1[nH]cnc1C(=O)N[C@@H](Cc1ccccc1)C(=O)OC(C)(C)C)C(=O)OCc1ccccc1	GLP1R inv ag inconclusive
O=S(=O)(/C(=C/c1ccc(C(F)(F)F)cc1)c1nc2ccccc2[nH]1)c1ccccc1	GLP1R inv ag 1.78µM, GLP1R cytotox 7.94µM
CC(C)Oc1ccc(C(=O)/C(=C\c2cccs2)c2nc3ccccc3o2)cc1	GLP1R inv ag 7.08µM
CC(C)CCNC(=O)C1CCN(C(=O)N2CCOc3ccc(Cl)cc32)CC1	none (no result: GLP-1R agonist)
CCC(C)NCCCOc1ccc(Cl)cc1C(C)(C)C (configuration not stated)	none
O=C(c1cc2nc(-c3ccccc3)cc(-c3ccccc3)n2n1)N1CCN(C(=O)c2ccco2)CC1	GLP1R inv ag inconclusive
O=C(COc1ccc2c(c1)C(=O)CC1(CCCCC1)O2)NCc1ccccn1	none
CN(CCC#N)c1ccc(C=C(C#N)c2ccc(Br)cc2)cc1	GLP1R inv ag 10µM, GLP1R cytotox inconclusive
CCOC(=O)Cc1csc(NC(=O)Nc2ccc(Cl)cc2)n1	GLP1R inv ag 11µM
CCOc1ccc(NC(=O)C2C(c3ccccc3)C2(Cl)Cl)cc1 (configuration not stated)	GLP1R inv ag inconclusive
Cc1nc2sccn2c(=O)c1S(=O)(=O)NCC1CCN(Cc2ccc(Cl)cc2)CC1	GLP1R inv ag 10µM
Cc1ccc(Cl)cc1-n1ncc2c(NCCCc3ccccc3)ncnc21	GLP1R inv ag 11µM (no result: GLP-1R agonist)
FC(F)(F)c1cccc(N2CCN(C(=S)NC3CCCCC3)CC2)c1	GLP1R inv ag inconclusive
CCOC(=O)c1[nH]c2ccc(C)cc2c1NC(=O)CN1CCCCC1	GLP1R inv ag inconclusive
Cc1cc(C(=O)COC(=O)c2cccnc2Cl)c(C)n1C	GLP1R inv ag 7.08µM
CCN(CC)CCNC(=O)c1ccc2c(c1NCCO)C(=O)c1ccccc1C2=O	GLP1R inv ag inconclusive, GLP1R cytotox 5µM
Cc1cccc(N2CCN(CC(=O)Nc3ccc(S(=O)(=O)N4CCOCC4)cc3)CC2)c1C	GLP1R inv ag 11µM
CC1CCCN(S(=O)(=O)c2ccc(NC(=O)CN3CCCCC3)cc2)C1 (configuration not stated)	GLP1R inv ag 22µM
Cc1ccc([N+](=O)[O-])cc1N=C(c1cccc(Br)c1)N1CCOCC1	GLP1R inv ag 7.94µM
CCOC(=O)C[C@H]1c2ccccc2S(=O)(=O)N1c1ccccc1	GLP1R cytotox inconclusive
COC(=O)c1[nH]c2ccccc2c1NC(=O)CN1CCN(c2cccc(OC)c2)C(C)C1 (configuration not stated)	GLP1R inv ag 10µM
Cc1ccccc1C(=O)N1CCC(C(=O)Nc2nccs2)CC1	none
O=S(=O)(c1ccc2[nH]c3c(c2c1)CCCC3)N1CCCCC1	GLP1R inv ag inconclusive
COc1ccc2c(c1)c1c(c(=O)n(-c3cccc(C)c3)c(=O)n1CC(=O)N1CCCC1)n2C	none
Cc1ccc(NC(=O)CCNC(=O)c2ccc(Cl)cc2)cc1C	GLP1R inv ag inconclusive
Cc1ccc(-n2ncc3c(N4CCCCC4)ncnc32)cc1Cl	GLP1R inv ag 0.794µM (no result: GLP-1R agonist)
Cc1ccc(S(=O)(=O)C(C#N)=C2N(C)c3ccccc3N2C)cc1	none
CCc1ccc(-n2c(=O)c3c4c(sc3n(Cc3ccccc3C#N)c2=O)CCC4)cc1	none
COc1cc2c(cc1OC)/C(=C/C(C)=O)OC2	none (no result: GLP-1R agonist)
CCc1ccc(NC(=O)c2ccc(F)c(S(=O)(=O)NCC3COc4ccccc4O3)c2)cc1 (configuration not stated)	GLP1R inv ag 5µM, GLP1R cytotox inconclusive
CSc1ccc(/C=N/n2c(C3CCCCC3)n[nH]c2=S)cc1	GLP1R inv ag inconclusive
CCOC(=O)CCSc1cc(C)c2ccccc2n1	none
COC(=O)c1[nH]c2ccc(C)cc2c1NC(=O)CN1CCCC(C)(C)C1	GLP1R inv ag 2.24µM
Cc1ccn2c(Nc3ccccc3C)c(-c3ccccc3)nc2c1	GLP1R inv ag inconclusive (no result: GLP-1R agonist)
CCC(=O)C(Cc1ccccc1)(Cc1ccccc1)CC(C)N(C)C (configuration not stated)	none (no result: GLP1R inv ag, GLP1R cytotox, PTHR1 ag)
Cc1nn(-c2ccc(Br)cc2)c(=O)c2ccccc12	GLP1R inv ag inconclusive
CCCc1ccc2oc(C(=O)NCCN3CCCC(C(N)=O)C3)c(C)c2c1 (configuration not stated)	GLP1R inv ag inconclusive
COc1ccccc1NC(=O)N(C)C[C@H]1Oc2ncc(Br)cc2C(=O)N([C@H](C)CO)C[C@H]1C	none
CCOc1ccc(NC(=O)NC23CC4CC(CC(C4)C2)C3)cc1	GLP1R inv ag 2.5µM
COc1cc(C(=O)Nc2ccn(C)n2)ccc1OC(F)F	none
CCN1CCN(CC(=O)Nc2ccc(S(=O)(=O)N3C(C)CCCC3C)cc2)CC1 (configuration not stated)	GLP1R inv ag 11µM
CCOc1ccc(CCNC(=O)c2nn(-c3ccc(OC)cc3)c(=O)c3c2c2ccccc2n3C)cc1OCC	none (no result: GLP-1R agonist)
C[C@@H](NC(=O)[C@@H]1CCCN1C(=O)[C@@H]1CCCN1C(=O)c1ccccc1)c1ccccc1	none
Cc1cccc2[nH]c3c(N4CC=C(c5ccc(F)cc5)CC4)ncnc3c12	GLP1R inv ag 10µM
CCCCN1CC(COCc2ccccc2)Oc2cccc(Oc3ccccc3)c2S1(=O)=O (configuration not stated)	GLP1R inv ag inconclusive
O=C(C1CCCCC1)N(Cc1cccnc1)c1nc2ccc(F)cc2s1	GLP1R inv ag 11µM (no result: GLP-1R agonist)
COc1ccc(S(=O)(=O)N2CCCCC2)cc1NC(=O)Cc1ccc(Br)cc1	none
CCOC(=O)C1(Cc2cccc(OC)c2)CCN(Cc2cccc3c2OCO3)CC1	GLP1R inv ag 10µM
CCOc1cc(S(=O)(=O)NC2CC(C)(C)NC(C)(C)C2)ccc1Cl	GLP1R inv ag 11µM
CCOC(=O)c1c(NC(C)=O)sc2c1CCC(C=NCCCN(CC)CC)=C2Sc1ccccc1	none
CC(=O)O[C@@H]1[C@@H](O)[C@@H](O)[C@H](Oc2c(-c3ccc(O)cc3)oc3c(CC=C(C)C)c(O)cc(O)c3c2=O)O[C@H]1C	none
Cc1ccc(S(=O)(=O)Nc2ccccc2N2CCCCC2)cc1	GLP1R inv ag 2.82µM
Cc1cc(C(=O)CSc2nc3ccccc3[nH]2)c(C)n1CC1CCCO1 (configuration not stated)	GLP1R inv ag 4µM
CCOc1cc(/C=C/C(=O)c2ccc(O)cc2)ccc1OCC(=O)N(C)C	GLP1R inv ag inconclusive, GLP1R cytotox inconclusive
Cc1csc(NC(=O)c2c(-c3c(Cl)cccc3Cl)noc2C)n1	GLP1R inv ag 11µM
Cc1ccc(C(=O)NCCCn2ccnc2)cc1[N+](=O)[O-]	none
[O-]/C(=C(\C(=S)Nc1ccc(SC(F)F)cc1)[n+]1ccccc1)c1cc(Cl)ccc1Cl	GLP1R inv ag 6.3µM

Screening data deposited in PubChem by National Center for Advancing Translational Sciences (NCATS).
